Assay outcomes deposited in PubChem by Broad Institute.
NSD2 inh: NSD2 (human) methyltransferase inhibition; O96028; inhibition, % at 12.5 µM; NSD2 peptide methylation, AlphaScreen, 120 min; hit rate 0.54% among 310,000; in the data active = inhibition above about 50%
Target sequence (O96028 whole entry, looked up): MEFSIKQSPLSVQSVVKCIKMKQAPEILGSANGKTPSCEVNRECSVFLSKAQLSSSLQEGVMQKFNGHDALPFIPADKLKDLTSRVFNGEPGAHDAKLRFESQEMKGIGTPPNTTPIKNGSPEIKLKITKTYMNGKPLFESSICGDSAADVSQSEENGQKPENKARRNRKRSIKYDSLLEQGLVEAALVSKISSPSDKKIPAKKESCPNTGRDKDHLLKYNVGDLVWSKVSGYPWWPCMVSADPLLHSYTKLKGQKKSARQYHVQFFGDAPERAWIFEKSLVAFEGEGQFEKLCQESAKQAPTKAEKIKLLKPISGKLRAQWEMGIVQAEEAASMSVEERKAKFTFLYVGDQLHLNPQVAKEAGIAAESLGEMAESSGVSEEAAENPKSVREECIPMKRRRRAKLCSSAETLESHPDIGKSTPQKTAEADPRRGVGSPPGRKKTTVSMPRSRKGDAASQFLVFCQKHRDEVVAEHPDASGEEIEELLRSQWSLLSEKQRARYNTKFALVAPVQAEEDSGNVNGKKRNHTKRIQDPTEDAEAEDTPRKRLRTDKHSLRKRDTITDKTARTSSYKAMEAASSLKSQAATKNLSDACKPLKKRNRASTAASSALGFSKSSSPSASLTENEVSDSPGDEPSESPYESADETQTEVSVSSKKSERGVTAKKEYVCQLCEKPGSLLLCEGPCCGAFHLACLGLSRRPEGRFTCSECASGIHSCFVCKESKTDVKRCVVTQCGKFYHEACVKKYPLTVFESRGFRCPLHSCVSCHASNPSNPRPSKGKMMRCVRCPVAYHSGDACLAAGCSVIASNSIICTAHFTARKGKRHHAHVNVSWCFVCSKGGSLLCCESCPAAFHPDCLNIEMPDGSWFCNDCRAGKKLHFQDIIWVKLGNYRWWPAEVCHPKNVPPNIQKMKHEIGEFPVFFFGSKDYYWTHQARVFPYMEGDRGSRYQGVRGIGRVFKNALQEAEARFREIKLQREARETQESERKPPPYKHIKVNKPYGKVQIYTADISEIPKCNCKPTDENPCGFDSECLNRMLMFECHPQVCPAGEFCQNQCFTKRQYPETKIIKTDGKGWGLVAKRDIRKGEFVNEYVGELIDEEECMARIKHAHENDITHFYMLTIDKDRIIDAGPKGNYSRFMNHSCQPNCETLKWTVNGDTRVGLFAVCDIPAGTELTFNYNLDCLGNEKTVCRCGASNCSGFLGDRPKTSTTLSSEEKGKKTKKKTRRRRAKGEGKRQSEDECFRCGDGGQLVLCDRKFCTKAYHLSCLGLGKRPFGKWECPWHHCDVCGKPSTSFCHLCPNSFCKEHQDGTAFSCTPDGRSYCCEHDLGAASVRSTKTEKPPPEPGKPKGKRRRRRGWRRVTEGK
CASP6 VEID inh: caspase-6 (human) enzyme inhibition; P55212; purified caspase-6, Z-VEID-R110 cleavage fluorescence; inhibition, % at 12.5 µM; hit rate 0.53% among 350,000; AID 686996;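 active = mean inhibition across replicates at least about 35%, with every replicate also reaching that limit, limit read from the data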;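 note: 0% = median of neutral control wells and 100% = no fluorescence left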
RAD52 inh: inhibitors of human RAD52 DNA annealing | recombinant RAD52 DNA annealing, FRET fluorescence | inhibition, % at 18.7 µM | hit rate 0.46% among 360,000 | AID 651710;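 active = every replicate showing at least 50% inhibition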
miR-122 sensor: inhibitors of miR-122 in Huh7 cells; Huh7 miR-122 Renilla luciferase sensor, 48 h; neutral wells = 0, positive control = 100; activation (reporter increase), % at 12.5 µM; hit rate 0.3% among 340,000;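 active = mean replicate activation score at least 90 and every replicate individually at or above 90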;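 note: higher luciferase means less miR-122 activity so hits act as miR-122 inhibitors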
AF4-AF9 inh: MLL-AF4/AF9 protein interaction inhibition; AlphaScreen, biotin-AF4 peptide binding to FLAG-AF9; hit rate 0.47% among 350,000; AID 651704; inhibition, % at 10 µM;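 active = every replicate reaching a set inhibition limit, whatever the replicate mean, cut at about 25% in these data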;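 note: 0% = plate neutral control median and 100% = total signal loss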
* hit, by the source's call; / = no result shown; [ ] = another dose, or the depositor's remark. In the library only some 1.5% were active in any assay of this set; here they are far more common.

SMILES	NSD2 inh	CASP6 VEID inh	RAD52 inh	miR-122 sensor	AF4-AF9 inh
O=C(C[C@@H]1C[C@H]2c3cc(NC(=O)C4CCC4)ccc3O[C@H]2[C@H](CO)O1)NCCN1CCCCC1	/	-3.8	-5.7	4.6[16.7 µM]	1.8
COCCNS(=O)(=O)c1ccc2c3c(cccc13)C(=O)N2C	0.4	2.0	-14.1	32.7	-1.1
CC(C)CC#Cc1ccc2c(c1)O[C@H](CN(C)CC1CC1)[C@H](C)CN([C@H](C)CO)S2(=O)=O	/	3.8	22.0	51.9[16.7 µM]	-3.9
COC(=O)C1=COC(OC2OC(CO)C(O)C(O)C2O)C2C1C=CC2(O)CO (configuration not stated)	/	47.8*	-0.4	4.4	-2.3
C#CCOCCOCCOCCNc1nc(N2CCN(C(=O)[C@H]([C@@H](C)CC)n3cc([C@@H](N)CC(C)C)nn3)CC2)nc(N2CCN(C(=O)[C@H](Cc3ccc(O)cc3)n3cc([C@@H](N)CC(C)C)nn3)CC2)n1	/	-23.6	43.0	/	28.2*
NC(=O)NCc1ccccc1Cl	1.0	-1.4	-19.1	/	-1.3
CNC[C@@H]1OCCCC[C@H](C)Oc2ccc(NC(=O)Nc3ccc4c(c3)OCO4)cc2C(=O)N([C@H](C)CO)C[C@H]1C	/	/	/	0.4[16.7 µM]	/
C[C@@H]1CCCCO[C@H](CN(C)C(=O)Nc2ccc(F)cc2)[C@@H](C)CN([C@H](C)CO)C(=O)c2cc(NC(=O)Nc3ccccc3)ccc2O1	/	-2.2	17.2	17.5[16.7 µM]	43.2*
O=C(CSc1nc2ccccc2n1CCc1ccccc1)c1ccc(O)c(O)c1	101.8*	69.6*	-3.5	10.9	6.3
CN(C)CC#Cc1ccc([C@H]2[C@H]3CN(C(=O)C4CCCC4)CCCCN3[C@H]2CO)cc1	/	/	/	-27.5[16.7 µM]	/
COc1ccc(Cl)cc1N(CC(=O)N1CCCC1)S(=O)(=O)c1ccc(C)cc1	-2.4	5.0	-7.9	140.9*	1.4
Cc1ccc(/C=C/C(=O)O)cc1S(=O)(=O)NCCO	0.0	/	/	-2.7	/
Cc1cccc2c(N)c3c(nc12)CCCC3 (tested in a mixture with another compound)	1.4	-0.6	-10.6	8.3	-2.3
O=C(C1CCN(c2ccc(N3CCOCC3)nn2)CC1)N1CCc2ccccc2C1	4.4	55.9*	-7.7	-4.7	7.6
Cc1ccc(/C=N/NC(=O)C[n+]2ccccc2)o1	0.5	-13.5	-4.2	-5.6	-1.2
Cc1ccc(NC(=S)NC(C)CCc2ccccc2)cc1C (configuration not stated)	-1.0	-0.3	-5.3	/	6.8
O=C1ON=C(c2ccccc2)/C1=C/c1ccccc1	0.5	1.6	-11.1	2.1	-1.0
COC(CNC(=O)CCc1c(C)nc2c(c(C)nn2-c2ccc(C)cc2)c1C)OC	-1.7	0.4	-7.4	-1.1	-0.9
O=S(Cc1ccccc1)CC(O)(c1ccc(Cl)cc1)c1ccc(Cl)cc1 (configuration not stated)	0.4	/	/	138.6*	/
S=c1[nH]nc(-c2ccccc2Cl)n1/N=C/C=C/c1ccco1	3.7	31.3	-18.4	3.6	47.3*
C[C@H](O)[C@@H]1C(=O)N2CCc3c([nH]c4ccccc34)[C@@H]2C[C@@H]1N(C)C(=O)Nc1cccc2ccccc12	/	82.1*	-40.6	-3.7	4.1
Cc1cc(=O)[nH]c(SCC(=O)c2ccc(O)c(O)c2)n1	24.5	36.3*	-7.1	/	-4.1
CCCCCCCC(=O)OCC(O)CO (configuration not stated)	/	0.9	6.7	7.3	-3.3
OCCN1CCN(c2ncnc3c2sc2nc(N4CCOCC4)c4c(c23)CCC4)CC1	7.8	/	15.4	2.0	-4.9
COc1ccc(C(CCNCc2ccc(N(C)C)cc2)c2ccccc2)cc1 (configuration not stated)	14.8	2.0	-31.9	/	50.2*
SMILES	NSD2 inh	CASP6 VEID inh	RAD52 inh	miR-122 sensor	AF4-AF9 inh
CSc1ccc(S(=O)(=O)NC2CC3CCC2C3)cc1 (configuration not stated)	-1.4	-0.4	-3.7	104.4*	1.4
Cc1ccc(C2=NOC(=O)/C2=C\c2ccccc2)cc1	14.1	3.2	-33.4	-5.0	-0.7
O=C1c2ccccc2C(=O)c2c(O)c(O)cc(O)c21	/	40.9*	-17.8	-9.6	4.1
COc1cccc(CC(=O)Nc2ccc(N3CCOCC3)c(S(=O)(=O)Nc3ccccc3OC)c2)c1	-2.6	-2.3	-46.2	129.1*	5.6
CCN(CC)CCOc1ccc(/C(=C(\Cl)c2ccccc2)c2ccccc2)cc1	/	-2.2	26.7	5.5	31.6*
CCOc1ccc(OCCSc2ccc(S(=O)(=O)N3CCN(C)CC3)cn2)cc1	8.4	-1.2	-4.9	-1.3	27.0*
